23 compounds from PubChem BioAssay (NCATS) can be followed below.

Records with an inconclusive call do not appear. A call without a number means that no potency is given here. The source made the active and inactive calls. Calls follow the shape of the full dose curve.
Potency is read from the fitted curve at half-maximal effect.

A short description of the assay: S16 Schwann cell PMP22 intronic element beta-lactamase assay (AID 624044). Also: nearly all actives have a fitted effect of over 15% in size. The note with it: S16 rat Schwann cells, PMP22 element beta-lactamase FRET, 24 h; series mostly up to 38.3 µM. In outline:
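Rat S16 Schwann cells with beta-Lac driven by a PMP22 intronic element, compound-treated 24 h at 37 °C. LiveBLAzer FRET B/G read: 460 nm normalized to potassium clavulanate vs DMSO; 535 nm FRET as viability; concentration-effect curves classified.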
Consider `C/C=C/C=N/NC(=O)c1ccncc1`, for which the Potency result is “inactive”. For `CC(C)Nc1cccnc1N1CCN(C(=O)c2cc3cc(NS(C)(=O)=O)ccc3[nH]2)CC1` the value was “inactive”. For `CCCCNc1ccc(C(=O)OCCOCCOCCOCCOCCOCCOCCOCCOCCOC)cc1` the value was “inactive”. To `COc1cc(C(=O)NCc2ccc(OCCN(C)C)cc2)cc(OC)c1OC` belongs “inactive”; to `OC(C#CCN1CCCC1)(c1ccccc1)c1ccccc1`, “inactive”.

With `CCC(CC)(CC(=O)Nc1cccc(/C=C/c2nc(C3CCC3)cs2)c1)C(=O)O`, the Potency entry was “inactive”. For the compound `NC(N)=NCc1cccc(I)c1`, the Potency entry was “inactive”.

On to `CCCCN=C(N)N=C(N)N`, for which the Potency result was “inactive”. To `O=C(O)P(=O)(O)O` belongs “inactive”; to `Nc1nc(-c2ccccc2)c(Br)c(=O)[nH]1`, “inactive”.

As to `CCNC(=O)NCc1cccc(Cl)c1`, the Potency result is “inactive”. For `CC(=O)OC[C@H]1O[C@@H](n2ncc(=O)[nH]c2=O)[C@H](OC(C)=O)[C@@H]1OC(C)=O` the value was 9.99 µM (active). To `COc1cc(N)c(Cl)cc1C(=O)NC1CCN(Cc2ccccc2)CC1` belongs “inactive”; to `CCOc1ccccc1OCCN[C@H](C)Cc1ccc(OC)c(S(N)(=O)=O)c1`, “inactive”; to `O=C1C(CCS(=O)c2ccccc2)C(=O)N(c2ccccc2)N1c1ccccc1` (stereo not drawn), “inactive”. For `Nc1ccc(S(=O)(=O)NCc2ccccc2)cc1` the value was “inactive”; for `COc1ccc(-c2cc(C(F)F)nn2-c2ccc(S(N)(=O)=O)cc2)cc1F`, “inactive”; for `COc1ccc(/C=N/NC(=O)c2ccncc2)cc1OC`, “inactive”.

Regarding `Nc1ccc(S(=O)(=O)Nc2cnc3ccccc3n2)cc1`, the Potency entry is “inactive”.

On to `C#C[C@]1(O)CC[C@H]2[C@@H]3CCc4cc(OC)ccc4[C@H]3CC[C@@]21C`, for which the Potency entry is “inactive”. To `O=C(O)C(Cc1cc(I)c(O)c(I)c1)c1ccccc1` (stereo not drawn) belongs “inactive”. For `NC(=O)C1(N2CCCCC2)CCN(CCCC(=O)c2ccc(F)cc2)CC1` the value was “inactive”. To `CC(=O)NO` belongs “inactive”.
